Source: PubChem BioAssay (Tox21)
Records with an inconclusive call do not appear. A call without a number means that no potency is given here. Activity calls are given as the source filed them. Calls follow the shape of the dose curve; as a rule, active = well fitted curve in the direction sought with a large enough effect in the repeat runs; inconclusive = weak or mixed curves; inactive = no such curve, though single readings can be large; an effect the other way counts as inactive or inconclusive.

Assay: qHTS RealTime-Glo MT Cell Viability Assay in HEK293 cells - 0 hour (AID 1224880); also: top concentration of the series differs between compounds; nearly all actives have a fitted effect of over 45% in size
Details: RealTime-Glo luminescence; series mostly up to 76.8 µM
In short: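 Viable HEK293 cells reduce a cell-permeant prosubstrate; the product diffuses out and is consumed by NanoLuc in the medium to give light. Compounds went in after a 5 h incubation and plates were read over the treatment course.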

| SMILES | Potency |
| --- | --- |
| N=C(N)S(=O)O | inactive |
| CC[C@@]1(c2ccccc2)NC(=O)N(C)C1=O | inactive |
| CC(=O)Oc1ccc(C(C)=O)cc1 | inactive |
| Cc1ccc(N)nc1 | inactive |
| CCCOc1ccc(C(=O)OCCN(CC)CC)cc1N | inactive |
| CCCCCCC(O)CO (centres undefined) | inactive |
| CC(=O)OC/C=C(/C)CCC=C(C)C | inactive |
| CC(C)(C)OC(=O)c1ccccc1C(=O)O | inactive |
| CC1=C(O)C(=O)CO1 | inactive |
| O=C(O)Cc1ccccc1Oc1ccc(Cl)cc1Cl | inactive |
| O=c1c(O)c(O)c1=O | inactive |
| NCC1CCC(C(=O)Oc2ccc(CCC(=O)O)cc2)CC1 (centres undefined) | inactive |
| Cc1cc(=O)oc2cc(O[C@@H]3SC[C@@H](O)[C@H](O)[C@H]3O)ccc12 | inactive |
| CO/N=C(\C(=O)O)c1csc(NC(=O)CCl)n1 | inactive |
| C=CCN1CCc2nc(N)sc2CC1 | inactive |
| COc1ccc2cc(CCC(C)=O)ccc2c1 | inactive |
| CCCCCCCCC1CO1 (centres undefined) | inactive |
| Cc1nc2ccc(Cl)cc2[nH]1 | inactive |
| CC(C)c1cc(C(C)C)cc(C(C)C)c1 | inactive |

| SMILES | Potency |
| --- | --- |
| COC(=O)c1ccc(NC(C)=O)cc1OC | inactive |
| O=S(=O)(O)c1ccc(Cl)cc1 | inactive |
| C=COCCCCO | inactive |
| C/C(=N\O)c1ccc(OCC(=O)N2CCCCC2)cc1 | inactive |
| Cc1cccc(N)n1 | inactive |
| CCCCCCCCCCCC(C)=O | inactive |
| CN(C)CCc1c[nH]c2ccc(C[C@H]3COC(=O)N3)cc12 | inactive |
| CC(=O)/C=C/C=C1/C2CCC(C2)C1(C)C (centres undefined) | inactive |
| Cc1ccc(O)c([N+](=O)[O-])c1 | inactive |
| CCCCN=C(N)N=C(N)N | inactive |
| CN(C)CCC[C@@]1(c2ccc(F)cc2)OCc2cc(C#N)ccc21 | inactive |
| O=C(O)P(=O)(O)O | inactive |
| CC(=O)SCC(CC(=O)c1ccc(C)cc1)C(=O)O (centres undefined) | inactive |
| CC(C)(C)C(=O)CCc1ccc(Cl)cc1 | inactive |
| Nc1ccc(C(=O)NCC(=O)O)cc1 | inactive |
| NC(=O)CC[C@@H](N)C(=O)O | inactive |
| C[n+]1ccccc1/C=N/O | inactive |
| COc1cc2nc(N3CCN(C(=O)C4CCCO4)CC3)nc(N)c2cc1OC (centres undefined) | inactive |
| COc1cnc(NS(=O)(=O)c2ccc(N)cc2)nc1 | inactive |

Assay: A CellTox Green Cytotoxicity Assay to monitor cytotoxicity in HEK293 cells - 32 hour (AID 1224881); also: nearly all actives have a fitted effect of over 40% in size
Details: CellTox Green fluorescence; series mostly up to 76.8 µM
In short: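 Fluorescence intensity, read at 0, 8, 16, 24, 32 and 40 h of compound treatment, reflected dye binding to DNA of dead HEK293 cells; compounds (23 nL, DMSO) were added 5 h after plating cells with reagent.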

| SMILES | Potency |
| --- | --- |
| N=C(N)S(=O)O | inactive |
| CC[C@@]1(c2ccccc2)NC(=O)N(C)C1=O | inactive |
| CC(=O)Oc1ccc(C(C)=O)cc1 | inactive |
| Cc1ccc(N)nc1 | inactive |
| CCCOc1ccc(C(=O)OCCN(CC)CC)cc1N | inactive |
| CCCCCCC(O)CO (centres undefined) | inactive |
| CC(=O)OC/C=C(/C)CCC=C(C)C | inactive |
| CC(C)(C)OC(=O)c1ccccc1C(=O)O | inactive |
| CC1=C(O)C(=O)CO1 | inactive |
| O=C(O)Cc1ccccc1Oc1ccc(Cl)cc1Cl | inactive |
| O=c1c(O)c(O)c1=O | inactive |
| NCC1CCC(C(=O)Oc2ccc(CCC(=O)O)cc2)CC1 (centres undefined) | inactive |
| Cc1cc(=O)oc2cc(O[C@@H]3SC[C@@H](O)[C@H](O)[C@H]3O)ccc12 | inactive |
| CO/N=C(\C(=O)O)c1csc(NC(=O)CCl)n1 | inactive |
| C=CCN1CCc2nc(N)sc2CC1 | inactive |
| COc1ccc2cc(CCC(C)=O)ccc2c1 | inactive |
| CCCCCCCCC1CO1 (centres undefined) | inactive |
| Cc1nc2ccc(Cl)cc2[nH]1 | inactive |
| CC(C)c1cc(C(C)C)cc(C(C)C)c1 | inactive |

| SMILES | Potency |
| --- | --- |
| COC(=O)c1ccc(NC(C)=O)cc1OC | inactive |
| O=S(=O)(O)c1ccc(Cl)cc1 | inactive |
| C=COCCCCO | inactive |
| C/C(=N\O)c1ccc(OCC(=O)N2CCCCC2)cc1 | inactive |
| Cc1cccc(N)n1 | inactive |
| CCCCCCCCCCCC(C)=O | inactive |
| CN(C)CCc1c[nH]c2ccc(C[C@H]3COC(=O)N3)cc12 | inactive |
| CC(=O)/C=C/C=C1/C2CCC(C2)C1(C)C (centres undefined) | inactive |
| Cc1ccc(O)c([N+](=O)[O-])c1 | inactive |
| CCCCN=C(N)N=C(N)N | inactive |
| CN(C)CCC[C@@]1(c2ccc(F)cc2)OCc2cc(C#N)ccc21 | inactive |
| O=C(O)P(=O)(O)O | inactive |
| CC(=O)SCC(CC(=O)c1ccc(C)cc1)C(=O)O (centres undefined) | inactive |
| CC(C)(C)C(=O)CCc1ccc(Cl)cc1 | inactive |
| Nc1ccc(C(=O)NCC(=O)O)cc1 | inactive |
| NC(=O)CC[C@@H](N)C(=O)O | inactive |
| C[n+]1ccccc1/C=N/O | inactive |
| COc1cc2nc(N3CCN(C(=O)C4CCCO4)CC3)nc(N)c2cc1OC (centres undefined) | inactive |
| COc1cnc(NS(=O)(=O)c2ccc(N)cc2)nc1 | inactive |

Assay: A CellTox Green Cytotoxicity Assay to monitor cytotoxicity in HepG2 cells - 0 hour (AID 1224882); also: nearly all actives have a fitted effect of over 35% in size
Details: CellTox Green fluorescence; series mostly up to 76.8 µM
In short: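 Using 1536-well format, dye-containing HepG2 suspension was seeded, allowed 5 h at 37 C/5% CO2, dosed by pintool with compounds, positive and negative controls, and imaged for fluorescence across 40 h.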

| SMILES | Potency |
| --- | --- |
| N=C(N)S(=O)O | inactive |
| CC[C@@]1(c2ccccc2)NC(=O)N(C)C1=O | inactive |
| CC(=O)Oc1ccc(C(C)=O)cc1 | inactive |
| Cc1ccc(N)nc1 | inactive |
| CCCOc1ccc(C(=O)OCCN(CC)CC)cc1N | inactive |
| CCCCCCC(O)CO (centres undefined) | inactive |
| CC(=O)OC/C=C(/C)CCC=C(C)C | inactive |
| CC(C)(C)OC(=O)c1ccccc1C(=O)O | inactive |
| CC1=C(O)C(=O)CO1 | inactive |
| O=C(O)Cc1ccccc1Oc1ccc(Cl)cc1Cl | inactive |
| O=c1c(O)c(O)c1=O | inactive |
| NCC1CCC(C(=O)Oc2ccc(CCC(=O)O)cc2)CC1 (centres undefined) | inactive |
| Cc1cc(=O)oc2cc(O[C@@H]3SC[C@@H](O)[C@H](O)[C@H]3O)ccc12 | inactive |
| CO/N=C(\C(=O)O)c1csc(NC(=O)CCl)n1 | inactive |
| C=CCN1CCc2nc(N)sc2CC1 | inactive |
| COc1ccc2cc(CCC(C)=O)ccc2c1 | inactive |
| CCCCCCCCC1CO1 (centres undefined) | inactive |
| Cc1nc2ccc(Cl)cc2[nH]1 | inactive |
| CC(C)c1cc(C(C)C)cc(C(C)C)c1 | inactive |

| SMILES | Potency |
| --- | --- |
| COC(=O)c1ccc(NC(C)=O)cc1OC | inactive |
| O=S(=O)(O)c1ccc(Cl)cc1 | inactive |
| C=COCCCCO | inactive |
| C/C(=N\O)c1ccc(OCC(=O)N2CCCCC2)cc1 | inactive |
| Cc1cccc(N)n1 | inactive |
| CCCCCCCCCCCC(C)=O | inactive |
| CN(C)CCc1c[nH]c2ccc(C[C@H]3COC(=O)N3)cc12 | inactive |
| CC(=O)/C=C/C=C1/C2CCC(C2)C1(C)C (centres undefined) | inactive |
| Cc1ccc(O)c([N+](=O)[O-])c1 | inactive |
| CCCCN=C(N)N=C(N)N | inactive |
| CN(C)CCC[C@@]1(c2ccc(F)cc2)OCc2cc(C#N)ccc21 | inactive |
| O=C(O)P(=O)(O)O | inactive |
| CC(=O)SCC(CC(=O)c1ccc(C)cc1)C(=O)O (centres undefined) | inactive |
| CC(C)(C)C(=O)CCc1ccc(Cl)cc1 | inactive |
| Nc1ccc(C(=O)NCC(=O)O)cc1 | inactive |
| NC(=O)CC[C@@H](N)C(=O)O | inactive |
| C[n+]1ccccc1/C=N/O | inactive |
| COc1cc2nc(N3CCN(C(=O)C4CCCO4)CC3)nc(N)c2cc1OC (centres undefined) | inactive |
| COc1cnc(NS(=O)(=O)c2ccc(N)cc2)nc1 | inactive |
